Results on 22 compounds are retold here after PubChem BioAssay (Tox21).

Structures are written as SMILES. “And” between values parts separate entries of the source, which are not always exact repeats. Equal values may be shown once. A number with no mark means an inactive call. Inconclusive results are not listed. The source made the active and inactive calls. The call rests on the fitted dose curve; in most records, active means well fitted curve in the direction sought with a large enough effect in the repeat runs; inconclusive means weak or mixed curves; inactive means no such curve, though single readings can be large; an effect the other way counts as inactive or inconclusive.

A short description of experiment [1]: A CellTox Green Cytotoxicity Assay to monitor cytotoxicity in HEK293 cells - 32 hour (AID 1224881). Further: nearly all actives have a fitted effect of over 40% in size. Further: potency means the concentration at half of the fitted maximal effect. An outline of the steps: (§1)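 Each value comes from one timepoint of a single continuous run in which HEK293 cells with CellTox Green were exposed to compound for up to 40 h at 37 C, dye fluorescence rising with cell death.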
Experiment [2] is described as follows: A CellTox Green Cytotoxicity Assay to monitor cytotoxicity in HepG2 cells - 0 hour (AID 1224882). Further: nearly all actives have a fitted effect of over 35% in size. An outline of the steps: (§2)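 Continuous culture of HepG2 cells with a membrane-impermeant DNA dye; rising fluorescence marks dead cells. Compound exposure lasted up to 40 h at 37 C, with reads every 8 h from 0 h.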
Experiment [3] in a line: A CellTox Green Cytotoxicity Assay to monitor cytotoxicity in HEK293 cells - 8 hour (AID 1224884). Further: nearly all actives have a fitted effect of over 35% in size. The procedure, abridged:
as §1

Experiment [4] in a line: qHTS RealTime-Glo MT Cell Viability Assay in HEK293 cells - 24 hour (AID 1224886). Further: nearly all actives have a fitted effect of over 50% in size. Further: potency means the concentration at half of the fitted maximal effect. On activity change, negative = cytotoxicity: top concentration of the series differs between compounds. An outline of the steps: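 Quantitative high-throughput screen of the Tox21 10K library in HEK293: cells and RealTime-Glo reagents plated together, compound added at 5 h, luminescence monitored through 40 h at 37 C.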
A general note: In qHTS, concentration-response curves come from the screen itself.

Experiment [5] is described as follows: A CellTox Green Cytotoxicity Assay to monitor cytotoxicity in HEK293 cells - 16 hour (AID 1224888). Further: nearly all actives have a fitted effect of over 35% in size. The procedure, abridged:
as §1

Experiment [6] can be described thus: qHTS RealTime-Glo MT Cell Viability Assay in HepG2 cells - 0 hour (AID 1224889). Further: nearly all actives have a fitted effect of over 50% in size. The procedure, abridged:
(§3)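 Compound treatment began 5 h after plating HepG2 cells (600/well) with NanoLuc luciferase and prosubstrate. Plates stayed at 37 C for 40 h; luminescence was captured at six time points, 0 h through 40 h.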

The nature of experiment [7]: A CellTox Green Cytotoxicity Assay to monitor cytotoxicity in HepG2 cells - 8 hour (AID 1224890). Further: nearly all actives have a fitted effect of over 45% in size. An outline of the steps:
as §2

Experiment [8] in a line: qHTS RealTime-Glo MT Cell Viability Assay in HepG2 cells - 16 hour (AID 1224885). Further: nearly all actives have a fitted effect of over 50% in size. Further: potency means the concentration at half of the fitted maximal effect. An outline of the steps: as §3
Experiment [9] is described as follows: qHTS RealTime-Glo MT Cell Viability Assay in HEK293 cells - 8 hour (AID 1224887). Further: nearly all actives have a fitted effect of over 50% in size. Further: potency means the concentration at half of the fitted maximal effect. On activity change, negative = cytotoxicity: top concentration of the series differs between compounds. An outline of the steps: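 qHTS format; HEK293 cells with NanoLuc/prosubstrate reagent, 37 C/5% CO2 for 5 h pre-dosing; compounds 23 nL in DMSO; luminescence at each time point reflects viable cells.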
On the % scale 0 is the no-effect control and ±100 the full control effect.

On to `COc1ccc(S(=O)(=O)N2C(=O)[C@@](c3ccccc3OC)(N3C[C@H](O)C[C@H]3C(=O)N(C)C)c3cc(Cl)ccc32)c(OC)c1`, for which the Potency entry in [1], in experiment [2], in experiment [3], in experiment [5], in experiment [6] and in [7] was “inactive” in each case. Besides, in experiment [4], the Potency was 49 µM (active).

`CCCn1cnc2c1c(=O)n(CCCCC(C)=O)c(=O)n2C`: the Potency result in experiment [1], in [2], in experiment [3], in experiment [8], in [4] and in experiment [9] was “inactive” each time. Moreover, the Potency entry in experiment [5], in [6] and in experiment [7] was “inactive” in each case.

As to `C=CC(=O)OCCOCCOCCOCCOC(=O)C=C`, the Potency in [1] is 54.4 µM (active); in experiment [4], 34.8 µM (active) and 30.6 µM (active). For the same compound, the Potency result in experiment [2], in experiment [3], in [5] and in [6] was “inactive” throughout.

Take `CC(=O)c1ccc2c(c1)N(CCCN(C)C)c1ccccc1S2`: the Potency result in experiment [1], in experiment [2], in [3], in [8], in [4] and in experiment [9] was “inactive” in each case. Moreover, the Potency result in experiment [7] was “inactive”.

Consider `CC(C)Nc1ccc(NC(C)C)c2c1C(=O)c1ccccc1C2=O`, for which the Potency in experiment [1] is 25.5 µM (active). Also, the Potency result in experiment [2], in [3], in experiment [8], in [4], in [9] and in [6] was “inactive” throughout.

Take `O=C(O)CNCC(=O)O`: the cytotoxicity increase in [1] was 4.03% [at 6.97 µM]; in experiment [3] it was -1.38% [at 6.97 µM]; in [7] it was 3.91% [at 6.97 µM]. In addition, in experiment [2], the cytotoxicity is -10.6% [at 6.97 µM]. Moreover, the activity change, negative = cytotoxic in experiment [8] was -0.86% [at 6.97 µM]. For the same compound, the activity change, negative = cytotoxicity in experiment [4] is -8.06% [at 6.97 µM]; in [9] it was -7.77% [at 6.97 µM]; in experiment [6] it was -5.44% [at 6.97 µM].

In the case of `CCN(CC)c1ccc(C(=C2C=CC(=[N+](CC)CC)C=C2)c2cc(S(=O)(=O)O)ccc2S(=O)(=O)[O-])cc1`, the Potency result in experiment [1], in experiment [2], in [3], in experiment [8], in experiment [4] and in experiment [9] was “inactive” in each case. In addition, in experiment [7], the Potency result is “inactive”.

Take `CCCCOC(=O)CCCCCCCC(=O)OCCCC`: the Potency entry in [1], in [2], in experiment [8], in experiment [4], in [9] and in experiment [6] was “inactive” in each case. Also, the Potency result in [7] was “inactive”.

`CC1=CC=C(C(C)C)CC1`: the Potency entry in experiment [1], in [2], in experiment [3], in [8], in experiment [4] and in experiment [9] was “inactive” each time. In addition, the Potency entry in experiment [5], in experiment [6] and in experiment [7] was “inactive” in each case.

Turning to `C#C[C@]1(O)CC[C@H]2[C@@H]3CCc4cc(OC5CCCC5)ccc4[C@H]3CC[C@@]21C`, the Potency entry in experiment [1], in [2], in [3], in experiment [5] and in experiment [6] was “inactive” throughout.

For `C/C(=C(\CCOP(=O)(O)O)SC(=O)c1ccccc1)N(C=O)Cc1cnc(C)nc1N`, the cytotoxicity increase is -7.02% [at 6.97 µM] in experiment [1] and 0.403% [at 6.97 µM] in experiment [7]. Besides, the cytotoxicity in experiment [2] is 4.51% [at 6.97 µM]. The activity change, negative = cytotoxic in experiment [8] is 1.38% [at 6.97 µM]. For the same compound, the activity change, negative = cytotoxicity in experiment [4] was 2.35% [at 6.97 µM]; in experiment [9] it was 3.68% [at 6.97 µM]; in experiment [6], 4.53% [at 6.97 µM]. Further, the activity change in experiment [5] was -2.42% [at 6.97 µM, active compounds read high].

Regarding `O=[N+]([O-])c1ccc2[nH]ncc2c1`, the Potency result in [1], in experiment [2], in experiment [3], in experiment [8], in experiment [4] and in experiment [9] was “inactive” each time. Besides, the Potency entry in [5], in experiment [6] and in experiment [7] was “inactive” throughout.

Consider `CC(=O)NO`, for which the Potency entry in [1], in experiment [2], in [3], in [8], in experiment [4] and in experiment [9] was “inactive” in each case. The Potency result in experiment [6] and in experiment [7] was “inactive” throughout.

Consider `COc1cc2c(cc1OC)C(C(C(=O)N(CCc1ccc(OC)c(OC)c1OC)CCc1ccc(OC)c(OC)c1OC)c1ccccc1)=NCC2` (centres undefined), for which the Potency entry in experiment [1], in experiment [2], in experiment [3], in experiment [5] and in [6] was “inactive” throughout. Further, the Potency in [4] is 3.38 µM (active); in experiment [9], 3.01 µM (active).

In the case of `Cc1cc(N)c2cc(NC(=O)Nc3ccc4nc(C)cc(N)c4c3)ccc2n1`, the Potency entry in experiment [1], in experiment [2], in experiment [3], in experiment [8], in experiment [4] and in [9] was “inactive” throughout. Also, in [6], the Potency result is “inactive”.

Consider `COc1ccc(-c2nc3ccc(C4=NNC(=O)CC4C)cc3[nH]2)cc1` (centres undefined), for which the Potency entry in experiment [1], in experiment [2], in experiment [3], in [8], in experiment [6] and in experiment [7] was “inactive” throughout. Moreover, the Potency in experiment [4] was 9.52 µM (active).

Turning to `CCO[C@H](Cc1ccc(OCCc2ccc(OS(C)(=O)=O)cc2)cc1)C(=O)O`, the Potency result in [1], in experiment [2], in experiment [3], in experiment [8], in experiment [4] and in experiment [9] was “inactive” in each case. Moreover, the Potency result in experiment [5] and in experiment [7] was “inactive” in each case.

For `CC(C)C[C@H]1C(=O)N2CCC[C@H]2[C@]2(O)O[C@](NC(=O)[C@@H]3C=C4c5cccc6[nH]c(Br)c(c56)C[C@H]4N(C)C3)(C(C)C)C(=O)N12`, the Potency result in experiment [1], in experiment [2], in experiment [3], in [5], in experiment [6] and in experiment [7] was “inactive” each time. For the same compound, the Potency in experiment [8] was 13.2 µM (active).

As to `ClCCOCCOCCCl`, the Potency result in experiment [1], in [2], in experiment [3], in [8], in experiment [4] and in experiment [9] was “inactive” each time. Moreover, the Potency entry in experiment [5] and in [7] was “inactive” in each case.

For `CCCNCC(O)COc1ccccc1C(=O)CCc1ccccc1` (centres undefined), the Potency result in experiment [1], in experiment [2], in [3], in experiment [8], in experiment [6] and in [7] was “inactive” in each case. In addition, the Potency in experiment [4] and in [9] was 2.13 µM (active) throughout.

As to `CC1=CCCC(C)(C)C12CCC(C)O2` (centres undefined), the Potency entry in experiment [1], in experiment [2], in experiment [8], in experiment [4], in experiment [9] and in [5] was “inactive” in each case. For the same compound, the Potency entry in experiment [6] and in experiment [7] was “inactive” each time.

In the case of `Cc1nn(C)c(Oc2ccccc2)c1/C=N/OCc1ccc(C(=O)OC(C)(C)C)cc1`, the Potency result in experiment [1], in experiment [2], in experiment [3], in experiment [8], in [9] and in [7] was “inactive” in each case. For the same compound, in experiment [4], the Potency is 0.0049 µM (active).
